Bioassay records from PubChem.
Only some compounds are listed: those with a hit (about 6% of all), similar ones and a draw of the others.
D1 agonist: activates the human D1 dopamine receptor; P21728; HEK293 T-REx D1 cells, calcium flux, agonist mode; activation, % at 2 µM; 360,000 compounds, 1% hits; AID 504660; in the data active = activation above about 30%
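Agonism was scored from calcium flux recorded over 180 s (1 read/s) after pintool compound addition, following a 10-cycle baseline. Cells were inducible force-coupled HEK293 TREx D1, plated overnight at 30 C and loaded with no-wash calcium dye.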
DRD3 agonist: D3 dopamine receptor (human) agonism; AID 652048; P35462; max activation, %; D3R DiscoveRx beta-arrestin cells, luminescence, 90 min; 410,000 compounds, 0.58% hits; in the data active = max activation above about 30%
Target sequence (P35462 whole entry, looked up): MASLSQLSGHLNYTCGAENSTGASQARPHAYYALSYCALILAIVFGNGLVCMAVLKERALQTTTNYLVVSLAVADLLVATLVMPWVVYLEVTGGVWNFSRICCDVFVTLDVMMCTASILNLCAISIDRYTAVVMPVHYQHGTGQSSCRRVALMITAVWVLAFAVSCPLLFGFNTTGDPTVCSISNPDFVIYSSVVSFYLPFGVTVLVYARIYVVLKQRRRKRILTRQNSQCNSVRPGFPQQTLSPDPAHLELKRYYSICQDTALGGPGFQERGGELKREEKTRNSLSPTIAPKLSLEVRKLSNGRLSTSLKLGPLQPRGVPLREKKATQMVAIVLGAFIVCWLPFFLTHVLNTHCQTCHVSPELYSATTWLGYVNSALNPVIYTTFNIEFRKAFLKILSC
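Agonist-mode cell screen: cells plated at 1500/well and incubated overnight at 37 °C, then exposed to library compounds for 90 min at 37 °C. Detection reagent was added for 30–60 min at room temperature, and luminescence was read.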
DRD3 antagonist: blocks the human D3 dopamine receptor; P35462; D3R cells, DiscoveRx beta-arrestin luminescence, antagonist mode; stronger effect = lower value; max response, negative = inhibition, %; 360,000 compounds, 2.5% hits; AID 652054; in the data active = max response below about -50%; inconclusive = no clear call, values can overlap the other calls
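Cells expressing the human receptor were seeded at 1500 cells/well, incubated overnight at 37 degrees C in 5% CO2, then exposed to library compounds with dopamine controls for 90 minutes at 37 degrees C before luminescent detection.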
D1 antagonist: human D1 dopamine receptor antagonism; P21728; HEK293 TREx D1 cells, calcium flux, dopamine EC80; stronger effect = lower value; activity change, negative = inhibition, % at 10 µM; 360,000 compounds, 3.2% hits; in the data active = activity change below about -30%
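After overnight tetracycline induction at 30 C, force-coupled D1 HEK293 cells took up a no-wash calcium dye at room temperature. Compounds were added and monitored 180 s, and the response to EC80 dopamine was then recorded.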
D1 PAM: human D1 dopamine receptor positive modulation | HEK293 TREx D1 cells, calcium flux, dopamine EC20 potentiation | P21728 | AID 504651 | 360,000 compounds, 0.036% hits | potentiation, % at 10 µM; in the data active = potentiation above about 30%
Large screens that a line does not name were inactive; ! = not active in a repeat.

O=C(CCCN1C(=O)/C(=C\c2cccs2)SC1=S)Nc1ccc(O)cc1	D1 antagonist -33
CCOc1cc(/C=N/NC(=O)c2ccncc2)ccc1OC(=O)c1ccc([N+](=O)[O-])cc1	none
CCCCCCCCN1C(=O)[C@H](CC(=O)NCc2cccs2)C[C@@]2(C(=O)OC)CC(C)(C)CC=C12	DRD3 agonist 44.3 (no result: D1 agonist, D1 antagonist, D1 PAM)
C#CCOCCOCCOCCNc1nc(N2CCN(C(=O)CCCCCCCCCCNC(=O)Cn3cc(CCCCCN)nn3)CC2)nc(N2CCN(C(=O)CCCCCCCCCCNC(=O)[C@H]([C@@H](C)CC)n3cc(CCCCCN)nn3)CC2)n1	D1 agonist 43.2
c1ccc(CNc2nc3ccccc3c3nc(-c4ccccc4)nn23)cc1	none (no result: DRD3 antagonist)
O=C(CN(C(=O)CNS(=O)(=O)c1ccc(F)cc1)c1ccc(F)cc1)NCc1ccco1	D1 antagonist -32
COc1ccc(-c2cc(C(=O)N3CCOCC3)no2)cc1OC	D1 antagonist -32.4
Cc1ccc(-n2c(=O)c3sccc3n(CC(=O)NC3CCCC3)c2=O)cc1	none (no result: D1 PAM)
CCCCCNCc1ccc(Cl)cc1	none
COC(=O)c1ccc(-c2noc(CN(C)CCC3CCCCO3)n2)cc1 (configuration not stated)	D1 antagonist -61
Cc1cc2cc(CN(Cc3cccs3)C(=S)NCC3CCCO3)c(=O)[nH]c2cc1C (configuration not stated)	none
COc1ccc(NC(=O)COc2ccc(-c3nn(C)c(=O)c4ccccc34)cc2)cc1	D1 antagonist -40!
CC(C)CCNC(=O)CCn1c(=O)c2cccn2c2cccnc21	none (no result: DRD3 antagonist)
Cn1c(=O)c2c(nc(NCCO)n2CCc2ccccc2)n(C)c1=O	D1 antagonist -79.5
C=C(C)COc1ccc(-c2[nH]ncc2-c2ccccc2OC)c(O)c1	DRD3 antagonist -63
O=C(NC1CCCCCC1)C1CCN(C(=O)N2CCOc3ccccc32)CC1	none (no result: DRD3 antagonist)
O=C(c1ccccc1)c1ccc(OCC(O)CN2CCN(S(=O)(=O)N3CCCCC3)CC2)cc1 (configuration not stated)	none
CCCOC(=O)NC(CC)COC(=O)Nc1cc(C)ccc1C (configuration not stated)	DRD3 antagonist -87
CCN(C(=O)c1coc(=O)c2ccccc12)c1ccccc1C	none (no result: DRD3 antagonist)
CN(C)/C=C(\C#N)C(=O)N/N=C/c1ccccc1	D1 antagonist -31
COc1ccccc1OCc1ccc(C(=O)NN)o1	none
COCc1cc(C)nc(SCC(=O)Nc2ccc3c(c2)OCCO3)c1C#N	D1 antagonist -30.7
Cc1cccc(NC(=O)NC2CCCCCCC2)c1	D1 antagonist -34
CCC(Sc1nc2ccncc2[nH]1)C(=O)Nc1cc(Cl)ccc1C (configuration not stated)	DRD3 agonist 35.5!, D1 antagonist -44.2!
O=C(COc1cccc2cccnc12)NCC(F)(F)F	none
CC(=O)c1ccc(N2CCN(C(=O)Nc3ccc(Cl)cc3)CC2)cc1	D1 antagonist -50.7
CC(NC(=O)c1ccco1)C(=O)N1CCN(c2ccccc2)CC1 (configuration not stated)	none
CCN1CCCC1CNC(=O)c1ccccc1Cl (configuration not stated)	none
COC(=O)c1cc([N+](=O)[O-])ccc1N1CCN(Cc2ccccc2)CC1	DRD3 antagonist -52
O=C(NC1CCS(=O)(=O)C1)C1C2CC3CC(C2)CC1C3 (configuration not stated)	none
O=S(=O)(N/N=C/c1cccc(OC2CSC2)c1)c1ccccc1	DRD3 antagonist -66
O=C(COc1ccc(Nc2ccccc2)cc1)OCC(=O)N1CCCCC1	D1 antagonist -37
COc1ccc2[nH]c3c(c2c1)CCN1C(=O)N([C@@H](C)C(=O)NCc2ccc(C)cc2)C(=O)[C@]31C	DRD3 agonist 31.5
O=c1c2ccccc2[nH]c(=S)n1CCCN1CCN(c2ccccc2)CC1	DRD3 antagonist -70.8, D1 antagonist -58.2
COc1ccc(OC)c(C2C(C(=O)Nc3ccc(C)cc3)=C(C)Nc3nnnn32)c1 (configuration not stated)	none (no result: DRD3 antagonist)
COc1ccc(C(=O)Nc2ccc(OCc3cc(=O)n4ccccc4n3)cc2)cc1	none (no result: DRD3 antagonist)
CCN(CC)C(=O)c1ccc(CS(=O)(=O)Cc2ccccc2)cc1	D1 antagonist -31
Cc1nnc2c(N3CCN(c4ccc(F)cc4)CC3)nc3ccc(C(=O)c4ccccc4)cc3n12	none (no result: DRD3 antagonist)
Cc1cc(C(N)=O)c2cc(Br)ccc2n1	none
COc1ccc(N2CCN(c3ncnc4c3nnn4Cc3ccccc3Cl)CC2)cc1	D1 antagonist -42
CCOc1ccc(CC(=O)Nc2nnc3n2CCS3)cc1	none (no result: DRD3 antagonist)
CCN(CC)CCCNC(=O)/C(=C\c1cccn1C)NC(=O)c1cccs1	none
Cc1ccc(NC(=S)NNc2ncc(C(F)(F)F)cc2Cl)c(C)c1	DRD3 antagonist -53.5
CC(CCc1ccccc1)NCc1cccc2ccccc12 (configuration not stated)	DRD3 antagonist -54
COC(=O)COc1ccc(S(=O)(=O)Nc2ccc3c(c2)OCCO3)cc1C	none
COc1ccc(CN2CCC(C(=O)N(C)CCc3ccc(OC)c(OC)c3)CC2)c(OC)c1	none
COc1ccc(CCC(C)NCc2cccc(Br)c2)cc1 (configuration not stated)	DRD3 antagonist -68
OCC[C@@H]1C[C@H](O)[C@@H](O)[C@@]2(Cc3ccccc3CO2)O1	D1 antagonist -68.9
CC1CCN(c2ccc(S(=O)(=O)N3CCC(C)CC3)cc2N)CC1	none
CCOC(=O)N1CCN(C(=O)CCS(=O)(=O)c2cc3c(cc2Cl)NC(=O)CO3)CC1	none
CCOC(=O)c1ccc(NC(=O)C2=C(C)Nc3nc(SCc4ccc(Cl)cc4)nn3C2c2ccc(C)cc2)cc1 (configuration not stated)	none (no result: DRD3 antagonist)
O=C(Cn1cnnn1)N[C@@H]1C(=O)N2C(C(=O)O)=C(CSc3nncs3)CS[C@H]12	none (no result: D1 agonist, DRD3 antagonist, D1 antagonist, D1 PAM)
COc1ccc(OCC(=O)NCC(c2ccc(OC)cc2)N2CCOCC2)cc1 (configuration not stated)	none (no result: DRD3 antagonist)
COc1ccc(Cl)cc1C(=O)NCC(c1ccco1)N(C)C (configuration not stated)	DRD3 antagonist -79
Cc1cc(C(=O)NCCc2ccc(Cl)cc2)c2ccccc2n1	none (no result: D1 PAM)
